Results published in PubChem BioAssay (NCI).
The panel holds about 83,000 compounds, 20% with a hit somewhere; the sample as a whole holds those more often.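 Growth was measured after 48 h exposure to one concentration of compound in 96-well plates. Values under 10 count as active.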 A number with no mark means an inactive call. Calls of active or inactive are those of the source.

What follows are molecules tested on NCI/ADR-RES ovarian (assay: NCI-60 one-dose screen, 48 h (100 = growth as untreated, 0 = no growth, -100 = all killed)). Conditions: 10 µM unless noted.
Method: Growth inhibition of the NCI/ADR-RES human […] tumor cell line is measured as a screen for anti-cancer activity. Cells are grown in 96 well plates and exposed to the test compound for 48 hours. Compounds are tested at a single concentration, which is 10^-5 M for most compounds. The reported endpoint is percent growth (GI% or GIPRCNT), where numbers from 0 - 100% represent growth inhibition, and numbers from -100% - 0 represent cell death. For example, a value of 40 represents 60% growth inhibition. A value of 0 means no net growth occurred over the course of the experiment. A value of -40 indicates 40% of cells at the beginning of the experiment died by the end of the experiment. A value of -100 means all cells are dead at the end of the experiment.
NCI-60 Human Tumor Cell Lines Screen was performed using the standard one-dose NCI protocol, which is described in more detail at https://dtp.cancer.gov/discovery_development/nci-60/default.htm.
Compounds with GIPRCNT values below 10 were considered active. Activity score was based on GIPRCNT using the following formula: […]
Score is 0 for GIPRCNT values of 100 or above, 50 for GIPRCNT values of 0, and 100 for GIPRCNT values of -100.

Row | SMILES | growth
1 | CCCC/C=N/NC(=S)NCc1ccccc1 | 104%
2 | COC1=CC(=O)c2ccccc2C1=O | 60.8%
3 | COc1cccc(-c2nc3occn3c2-c2ccnc(NCCCNS(=O)(=O)c3ccc(C(F)(F)F)cc3)n2)c1 | 89.2%
4 | O=C(/C=C/c1c(-c2ccc(Cl)cc2)nn(-c2ccccc2)c1C(F)(F)F)c1ccc(Cl)cc1 | 97.4%
5 | Nc1n[nH]c2cccc(C#Cc3cccc(C(=O)Nc4cccc(C(F)(F)F)c4)c3)c12 | 80.6%
6 | O=C(Nc1ccccc1C(=O)N/N=C(\c1ccccc1)c1ccccn1)c1ccc(F)cc1 | 9.79% (active)
7 | COc1ccc(C(=O)c2nc3ccccc3n2CC(=O)c2ccc(Cl)cc2)cc1 | -45.6% (active)
8 | CN(C)c1ccc(Nc2c3ccccc3nc3cc(NC(=O)CCN4CCCC4)ccc23)cc1 | 58.3%
9 | c1ccc2cc(Cn3c(-c4cccc5ccccc45)[n+](Cc4ccc5ccccc5c4)c4c5ccccc5c5ccccc5c43)ccc2c1 | 17.7%
10 | Cc1ccc(-n2cc(-c3ccccc3)c3c2N=NN2CCN=C32)cc1 | 102%
11 | Nc1c(C(=O)Nc2ccnc3ccccc23)sc2nc3c(cc12)CN(Cc1ccccc1)CC3 | 69.2%
12 | CNC(=O)c1cc(Cn2nc(C)c(NC(=O)Nc3ccc(Cl)c(C(F)(F)F)c3)c2C)ccn1 | 98.8%
13 | Cc1cccc(C)c1N=c1oc2ccc(Cl)cc2nc1-c1ccccc1O | 86.4%
14 | COc1ccc(CC(C)=C(c2ccc(OCCN3CCCCCC3)cc2)c2ccc(OCCN3CCCCCC3)cc2)cc1 | -90.3% (active)
15 | COc1cc(CC(=O)c2ccc(O)c(OC)c2)ccc1O | 100%
16 | COc1cc2nc(-c3ccc(Cl)cc3)cc(OCCCN3CCC(O)CC3)c2cc1OC | 44.6%
17 | O=C(CCN1CCCC1)Nc1ccc2c(NCCc3ccccc3)c3ccccc3nc2c1 | 71.5%
18 | CCCCCCCCCCCCCCCC[N+]1(C)CCN(SN2CC[N+](C)(CCCCCCCCCCCCCCCC)CC2)CC1 | 96.3%
19 | CCCOc1ccc(/C=N/Nc2cc(C)nc3ccc(Cl)cc23)cc1 | 82.4%
20 | CC(C)N1C(=O)S/C(=C2/SC(=O)N(C(C)C)C2=O)C1=O | 103%

Row | SMILES | growth
21 | O=C1/C=C/[C@@H](O)[C@@H]2C[C@@H](O)C[C@H]2/C=C/CCC[C@H](CCc2cccc3ccccc23)O1 | 2.01% (active)
22 | CC1(C)CC[C@]23CC[C@]4(C)[C@H](CC[C@@H]5[C@@]6(C)CCCNC(C)(C)[C@@H]6CC[C@]54C)[C@H]2[C@H]1OC3 | -19.6% (active)
23 | ClC1=C(Br)C(Br)(Br)C(=C(Br)Br)C1(Br)Br | 110%
24 | COc1ccc2nc(-c3ccc(-c4noc(-c5cc(OC)c(OC)c(OC)c5)n4)cc3)[nH]c2c1 | 45.3%
25 | O=C(CCN1CCCC1)Nc1ccc2c(NCCCCc3ccccc3)c3ccccc3nc2c1 | 80.8%
26 | C=C(C)[C@@H]1CC[C@]2(CN)CC[C@]3(C)[C@H](CC[C@@H]4[C@@]5(C)CCCNC(C)(C)[C@@H]5CC[C@]43C)[C@@H]12 | -52% (active)
27 | O=C(/C(=C\c1ccc([N+](=O)[O-])cc1)S(=O)Cc1ccc(Cl)cc1)c1ccc(Cl)cc1 (stereo not given) | 71.7%
28 | COc1cc2nc(-c3ccc(C(F)(F)F)cc3)cc(OCCCN3CCCC3)c2cc1OC | 46.4%
29 | O=C(Nc1cccc(C(=O)N2CCc3ccc(Cl)cc32)c1)c1ccco1 | 24.2%
30 | CCCCCN1C=C/C(=C\C(=O)n2ccc3ccccc32)c2ccccc21 | 94.3%
31 | COc1cc(/C=N/NC(=O)c2cnn3c2NC(c2ccccc2)C3)ccc1Oc1ccccc1 (stereo not given) | 41.3%
32 | COc1ccc(C(C)=O)c(OC)c1 | 108%
33 | CCN(CC)c1ccc(/C=N/NC(=O)CSc2nc3ccccc3c(=O)n2Cc2ccc(S(N)(=O)=O)cc2)c(O)c1 | 87.2%
34 | C[C@H]1[C@H](C)CC[C@]2(C(=O)Nc3ccc4ncccc4c3)CC[C@]3(C)C(=CC[C@@H]4[C@@]5(C)CCCNC(C)(C)[C@@H]5CC[C@]43C)[C@H]12 | -48.6% (active)
35 | C=C(C)[C@@H]1CC[C@]2(C(=O)N3CCN(C)CC3)CC[C@]3(C)[C@H](CC[C@@H]4[C@@]5(C)CC[C@H](OCCC#N)C(C)(C)[C@@H]5CC[C@]43C)[C@@H]12 | 45.8%
36 | NC(=NCCCOc1ccc(F)cc1)Nc1ccc(I)cc1 | 81.5%
37 | COc1cccc(-c2nc3occn3c2-c2ccnc(NCCNS(=O)(=O)c3ccc(C(F)(F)F)cc3)n2)c1 | 99.4%
38 | COc1ccc(CCn2cncc2-c2c[nH]c3ccccc23)cc1 | 87.6%
39 | O=C1Nc2ccccc2/C1=C\c1c(-c2ccccc2)nc2ccccn12 | -11.1% (active)
40 | CC(c1ccccc1)C(C(=O)c1ccccc1)c1ccccc1 (stereo not given) | 80.3%
